The sample as a whole holds a higher share of hits than the screen did.
PRC2 inh – inhibitors of human EZH2/PRC2 methyltransferase; inhibition, % at 12.5 µM; PRC2 H3K27 methylation, DELFIA TRF, 1 h; Q15910; 57,000 tested, 0.35% active;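 active = mean inhibition of replicates at least 50% and every single replicate also reaching 50%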;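 also: dimethyl H3K27 on biotinylated H3 21-44 peptide detected by antibody; plate controls were median neutral control wells for no effect and median positive control wells for full effect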
Target sequence (Q15910 whole entry, looked up): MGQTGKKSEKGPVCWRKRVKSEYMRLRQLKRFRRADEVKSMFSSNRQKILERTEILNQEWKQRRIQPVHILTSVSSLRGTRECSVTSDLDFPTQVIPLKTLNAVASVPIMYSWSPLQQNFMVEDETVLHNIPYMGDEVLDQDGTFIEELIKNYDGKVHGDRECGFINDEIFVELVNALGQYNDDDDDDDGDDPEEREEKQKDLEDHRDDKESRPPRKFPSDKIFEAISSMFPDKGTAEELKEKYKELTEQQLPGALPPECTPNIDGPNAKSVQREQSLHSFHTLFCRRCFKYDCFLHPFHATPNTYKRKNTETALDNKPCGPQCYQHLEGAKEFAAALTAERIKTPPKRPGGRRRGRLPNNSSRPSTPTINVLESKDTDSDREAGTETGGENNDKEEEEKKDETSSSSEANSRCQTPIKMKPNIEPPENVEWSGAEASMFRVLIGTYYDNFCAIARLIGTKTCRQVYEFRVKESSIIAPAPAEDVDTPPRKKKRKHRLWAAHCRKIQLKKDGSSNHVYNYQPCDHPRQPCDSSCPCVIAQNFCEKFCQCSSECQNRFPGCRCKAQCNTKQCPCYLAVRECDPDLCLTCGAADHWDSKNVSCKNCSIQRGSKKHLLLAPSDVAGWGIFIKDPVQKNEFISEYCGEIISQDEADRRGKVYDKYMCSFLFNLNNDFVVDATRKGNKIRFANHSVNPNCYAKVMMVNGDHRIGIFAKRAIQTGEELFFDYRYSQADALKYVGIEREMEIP
An asterisk follows results filed as active.

SMILES	PRC2 inh
COC(=O)C1=CO[C@@H](O[C@@H]2O[C@H](CO)[C@@H](O)[C@H](O)[C@H]2O)[C@@H]2[C@@](C)(O)[C@@H](OC(=O)/C=C/c3ccc(OC)c(O)c3)C[C@]12O	52.5*
CCOC(=O)c1sc2ncn(CC(=O)Nc3ccc(OC)cc3)c(=O)c2c1C	-0.6
COC(=O)c1ccc(C2C(Oc3ccc(OC)cc3)C(=O)N2Cc2ccc(F)cc2)cc1 (stereo not given)	51.1*
COc1cc(NC(=O)COc2c(Cl)c(C)c(Cl)c(C)c2Cl)c(OC)cc1Cl	-6.9
N#C/C(N)=C(\C#N)N=Cc1ccc(C#N)cc1	-11.5
O=C(CSc1nnc(-c2cccc(Cl)c2)n1-c1ccccc1)Nc1ccccc1-c1ccccc1	28.8
COc1ccc(N(CC(=O)Nc2cccc([N+](=O)[O-])c2C)S(C)(=O)=O)cc1Cl	2.0
Cc1ccc(-c2ccc3c(c2)O[C@H](CN(C)Cc2ccc(C(=O)O)cc2)[C@H](C)CN([C@H](C)CO)S3(=O)=O)cc1	28.5
O=c1c(OC2OC(CO)C(O)C(O)C2OC2OC(CO)C(O)C(O)C2O)c(-c2ccc(O)cc2)oc2cc(O)cc(O)c12 (stereo not given)	86.5*
FC(F)(F)c1ccc(C2=NCCc3sccc32)cc1	-5.9
Cc1nc(SCC(=O)N(c2ccccc2)c2ccccc2)n[nH]1	-0.9
O=C(COc1ccc(I)cc1)Nc1ccc(O)cc1C(=O)O	5.2
O=C(CSc1nc2ccccc2s1)Nc1ccc(Cl)cc1	41.3
Cc1cccc(OCC(=O)Nc2ccccc2C(=O)NC(C)(C)C)c1	4.0
CCC1(CC)C(=O)N(CC(=O)OC)C(=O)N(C)C1=S	-4.0
O=C(CSc1nnc(-c2ccncc2)n1-c1ccccc1)c1c[nH]c2ccccc12	-20.3
COC(=O)c1cccc(NC(=O)CN(c2ccc(Cl)c(C(F)(F)F)c2)S(C)(=O)=O)c1C	17.5
CC(C)(O)C(O)COc1c2ccoc2cc2oc(=O)ccc12 (stereo not given)	6.9
Cc1ccc(-n2c(SCC(=O)Nc3sc4c(c3C#N)CCCC4)nnc2-c2ccccc2)cc1	1.8
CS(=O)(=O)N(CC(=O)Nc1ccc2ccccc2c1)c1ccc(F)cc1	5.0
Cc1ccc(-c2ccc3c(c2)O[C@H](CN(C)Cc2ccc(C(=O)O)cc2)[C@@H](C)CN([C@@H](C)CO)S3(=O)=O)cc1	44.2
COc1ccc(C#Cc2ccc3c(c2)[C@]2(C(=O)N3)[C@H](C(=O)O)[C@H]3C(=O)O[C@H](c4ccccc4)[C@H](c4ccccc4)N3[C@@H]2c2ccccc2OCCO)cc1	75.1*
CC1(C)CC[C@]2(C(=O)O[C@@H]3O[C@H](CO)[C@@H](O)[C@H](O)[C@H]3O)CC[C@]3(C)C(=CCC4[C@@]5(C)CC[C@H](O[C@@H]6O[C@H](C(=O)O)[C@@H](O)[C@H](O)[C@H]6O)[C@@](C)(CO)C5CC[C@]43C)C2C1 (stereo not given in full)	2.9
N#CC(C#N)=C(N)/C(C#N)=C/c1cc(O)c(O)c(O)c1	28.4
O=C(CN1C(=O)C2C3C=CC(C4CC34)C2C1=O)Nc1ccc(Oc2ccccc2)cc1 (stereo not given)	11.5
SMILES	PRC2 inh
CO[C@@H]1CN(C)C(=O)c2ccc(NS(=O)(=O)c3cccc(F)c3)cc2OC[C@@H](C)N(Cc2cc(F)ccc2F)C[C@H]1C	38.4
COc1ccc([Si](C)(C)[C@H]2[C@H](CCn3cc([C@H](O)c4ccccc4)nn3)O[C@@]3(C(=O)N(C)c4c(Br)cc(C)cc43)[C@@H]2C)cc1	16.9
O=c1c(-c2ccc(O)cc2)coc2cc(OC3OC(CO)C(O)C(O)C3O)cc(O)c12 (stereo not given)	8.5
CCCCCCCCCCC(C)(C)C(=O)Nc1c(OC)cc(OC)cc1OC	84.8*
Cc1cc(=O)[nH]c(SCC(=O)Nc2ccc(Br)cc2F)n1	-9.6
Cc1cc(C)c(OCC(=O)Nc2c[nH]c(=O)[nH]c2=O)cc1C	-7.9
COc1ccc(-c2coc3cc(O[C@@H]4O[C@H](CO)[C@@H](O)[C@H](O)[C@H]4O)cc(O)c3c2=O)cc1	-17.9
CC(=O)c1cccc(NC(=O)CSc2nc(-c3ccccc3)c(-c3ccccc3)o2)c1	30.6
CC(C)c1onc(-c2c(Cl)cccc2Cl)c1COc1ccc(/C=C/c2cccc(C(=O)O)c2)c(Cl)c1	73.4*
CC(=O)c1cccc(NC(=O)Cc2ccccc2[N+](=O)[O-])c1	-2.3
C[C@@H]1O[C@@H](O[C@H]2[C@@H]3C=CO[C@@H](O[C@@H]4O[C@H](CO)[C@@H](O)[C@H](O)[C@H]4O)[C@@H]3[C@@]3(CO)O[C@@H]23)[C@H](OC(=O)/C=C/c2ccc(O)c(O)c2)[C@H](O)[C@H]1O	17.5
Cc1cc(=O)oc2c(O)c(O)ccc12	-3.3
O=C(CN1C(=O)c2cccc3cccc1c23)Nc1ccc(S(=O)(=O)N2CCCCC2)cc1	10.6
C[C@H](CO)N1C[C@H](C)[C@@H](CN(C)Cc2ccc(F)cc2)Oc2cc(Br)ccc2S1(=O)=O	58.1*
O=C(CSc1n[nH]c(-c2ccco2)n1)Nc1ccc(F)cc1	-0.1
COc1ccc(CCc2cc(OC)cc(=O)o2)cc1	52.1*
COc1cc(/C=C/C(=O)CC(=O)/C=C/c2ccc(O)c(OC)c2)ccc1O	10.5
COc1cc([N+](=O)[O-])ccc1NC(=O)CN(C)S(=O)(=O)c1ccc(Br)cc1	1.9
CC1(CCOC2OC(CO)C(O)C(O)C2O)CCC2C(=CCC3C(C)(C(=O)O)CCCC23C)C1 (stereo not given)	12.8
COc1ccc([Si](C)(C)[C@@H]2[C@@H](CCO)O[C@]3(C(=O)N(Cc4ccc(NC(C)=O)cc4)c4ccccc43)[C@H]2C)cc1	20.4
Cn1c(SCC(=O)c2ccc([N+](=O)[O-])cc2)nnc1-c1cc2ccccc2cc1O	2.6
O=[N+]([O-])c1ccccc1NCCNS(=O)(=O)c1ccc(Br)cc1	2.6
COC(=O)c1ccccc1NC(=O)CNC(=O)c1ccccc1	-6.9
COc1ccc(-c2nc(SCC(=O)Nc3cccc(C(F)(F)F)c3)n[nH]2)cc1	19.1
CC1OC(OCC2OC(Oc3c(-c4ccc(O)c(O)c4)oc4cc(O)cc(O)c4c3=O)C(O)C(O)C2O)C(O)C(O)C1O (stereo not given)	-0.5
O=C1C(=O)N(Cc2ccco2)C(c2ccccc2)C1C(=O)c1cccs1 (stereo not given)	-36.2
CCn1c(SCC(=O)O)nnc1-c1c[nH]c2ccccc12	25.1
CC1(C)CC[C@]2(C(=O)O[C@@H]3O[C@H](CO)[C@@H](O)[C@H](O)[C@H]3O)CC[C@]3(C)C(=CCC4[C@@]5(C)CC[C@H](O[C@@H]6O[C@H](C(=O)O)[C@@H](O[C@@H]7O[C@H](CO)[C@@H](O)[C@H](O)[C@H]7O)[C@H](O)[C@H]6O[C@@H]6O[C@H](CO)[C@@H](O)[C@H](O)[C@H]6O)C(C)(C)C5CC[C@]43C)C2C1 (stereo not given in full)	11.0
O=c1cc(O)cc(/C=C/c2ccc(O)c(O)c2)o1	86.9*
COc1cc(Cl)c(C)cc1NC(=O)C1CCC(=O)N1S(=O)(=O)c1ccc(C)cc1 (stereo not given)	-13.4

High-throughput results deposited in PubChem by Broad Institute.
